Activity calls are given as the source filed them.

Drawing on PubChem BioAssay, this text covers composite z-score and z-score for five compounds.

Assay [1] in a line: binders of probe aFSTL3 on microarray, primary screen, stem cell growth factor project, biochemical, small-molecule microarray, fluorescence 635/667 (AID 1064).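 Further: measures binding of the biotinylated anti-FSTL3 antibody to printed compounds.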 The settings on record: higher = more signal.
Assay [2] in a line: binders from COS7 lysate, DM2A8 probe, primary screen, torsin A project, cell lysate, small-molecule microarray, fluorescence 635/667 (AID 1065). The following applies: higher = more signal, COS7 lysate expressing mutant human TOR1A.
Assay [3] can be described thus: binders of probe aFGF2 on microarray, primary screen, stem cell growth factor project, biochemical, small-molecule microarray, fluorescence 635/667 (AID 1067).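 Further: measures binding of biotinylated aFGF2 protein to printed compounds on slides; z-score merges feature fluorescence and signal-to-noise across triplicate slides.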 The settings on record: higher = more signal.
A short description of assay [4]: binders of probe aFGF10 on microarray, primary screen, stem cell growth factor project, biochemical, small-molecule microarray, fluorescence 635/667 (AID 1071).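 Further: score merges 667 nm spot intensity and signal to noise from triplicate slides.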 The following applies: higher = more signal.
The target in assay [5] is Neurogenic locus notch homolog protein 2 (Homo sapiens) (UniProt Q04721). The assay can be described thus: Notch2 binders on small-molecule microarrays, primary screen, biochemical, small-molecule microarray, 635 nm fluorescence, stem cell growth factors (AID 1073). The settings on record: Notch2 binding, higher = more signal.
Assay [6] addresses Pro-neuregulin-1, membrane-bound isoform (Homo sapiens) (UniProt Q02297). The assay can be described thus: NRG1 binders on small-molecule microarrays, primary screen, psychiatric disease protein project, biochemical, small-molecule microarray, fluorescence 635/667 (AID 1075).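 Further: score combines 667 nm spot fluorescence with signal to noise.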 The settings on record: NRG1 binding, 635 nm fluorescence, higher = more signal.
Assay [7] concerns Neuregulin-1 EGF-like domain. The assay can be described thus: binders of neuregulin-1 EGF-like domain, primary screen, biochemical, small-molecule microarray, 635 nm fluorescence (AID 1081).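 Further: binding of the protein to compounds printed on small-molecule microarray slides.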 The settings on record: small-molecule microarray binding, higher = more signal.
Assay [8] can be described thus: FRG1 promoter luciferase signal modulators, primary screen, FRG1 inhibition for FSHD, cell-based, C2C12 myotubes, firefly/Renilla luciferase, luminescence (AID 1084). The following applies: higher = more signal, called active from +8 up or from −8 down.
Assay [9] in a line: binders of probe aFST on microarray, primary screen, stem cell growth factor project, biochemical, small-molecule microarray, fluorescence 635/667 (AID 1086).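 Further: score merges 667 nm fluorescence with signal-to-noise of each printed compound spot.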 The settings on record: higher = more signal.
Assay [10] can be described thus: binders of probe aHhip on microarray, primary screen, stem cell growth factor project, biochemical, small-molecule microarray, fluorescence 635/667 (AID 1087).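 Further: score merges spot fluorescence at 667nm with spot signal to noise ratio.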 The settings on record: higher = more signal.
Assay [11] has as its system PRMT1 (protein arginine N-methyltransferase 1). The assay can be described thus: PRMT1 binders on small-molecule microarrays, primary screen, biochemical, small-molecule microarray, 635 nm fluorescence (AID 1088).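 Further: binding of Prmt1 protein to compounds spotted on small-molecule microarray slides.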 The settings on record: small-molecule microarray binding, higher = more signal.
Assay [12] in a line: yeast growth modulation, basal conditions, primary screen, YJM789 clinical isolate, OD600, 24 h (AID 1089).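 Further: growth of clinical yeast isolate S. cerevisiae YJM 789 seeded 1000 cells per well; test concentration not given here.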 The settings on record: S. cerevisiae YJM789 growth, higher = more signal, called active from +8 up or from −8 down.
Assay [13] can be described thus: fission yeast growth modulation, primary screen, strain 972, OD600, 24 h, no modulator (AID 1090).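 Further: basal condition with compound alone and no growth modifier present; test concentration not given here.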 The following applies: S. pombe 972 growth, higher = more signal, called active from +8 up or from −8 down.
Assay [14] is described as follows: S. cerevisiae growth modulation with rapamycin, primary screen, strain BY4716, OD600, 96 h (AID 1091). Further: test concentration not given here. The settings on record: higher = more signal, called active from +8 up or from −8 down.
Assay [15] concerns the target Torsin-1A-interacting protein 2 (Homo sapiens) (UniProt Q8NFQ8). The assay can be described thus: LULL1 binders on small-molecule microarray, primary screen, cell lysate, human LULL1 lysate, 635/667 nm fluorescence (AID 1092).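 Further: probe is lysate of COS7 cells overexpressing human LULL1; score merges per-feature 667 nm fluorescence with signal-to-noise.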 The following applies: hLULL1 lysate binding, 635 nm fluorescence, higher = more signal.
A short description of assay [16]: E. coli growth modulation, two-sided OD650, primary screen, E. coli filamentation project, strain DRC41, 24 h (AID 1093).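 Further: MC1000 strain lacking acrAB efflux and sulA so SOS filamentation is blocked; test concentration not given here.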 The settings on record: OD650, 24 h, higher = more signal, called active from +8 up or from −8 down.
Assay [17] in a line: small-molecule microarray binders of probe aLefty2, primary screen, biochemical, biotinylated probe, 635/667 nm fluorescence (AID 1094).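 Further: score merges spot fluorescence near 667 nm with spot signal-to-noise ratio.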 The following applies: higher = more signal.
Assay [18] relates to Noggin (protein binding on small-molecule microarray). The assay can be described thus: Noggin binders on small-molecule microarray, primary screen, biochemical, 635/667 nm fluorescence (AID 1095).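 Further: score merges 667 nm feature fluorescence with signal to noise over triplicate slides.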 The following applies: 635 nm fluorescence, higher = more signal.
Assay [19] has as its target Neurogenic locus notch homolog protein 3 (Homo sapiens) (UniProt Q9UM47). Kind of assay: NOTCH3 binders on small-molecule microarray, primary screen, biochemical, 635/667 nm fluorescence (AID 1096). The following applies: NOTCH3 binding, 635 nm fluorescence, higher = more signal.
Assay [20] in a line: small-molecule microarray binders of probe aEGFR, primary screen, biochemical, biotinylated probe, 635/667 nm fluorescence (AID 1097).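 Further: probe is a biotinylated anti-EGFR antibody binding compounds printed on slides; score combines fluorescence near 667 nm and signal to noise of each spot.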 The settings on record: higher = more signal.

Pro-neuregulin-1, membrane-bound isoform (Homo sapiens), sequence (Q02297 whole entry, looked up, the tested form may be a part, canonical isoform): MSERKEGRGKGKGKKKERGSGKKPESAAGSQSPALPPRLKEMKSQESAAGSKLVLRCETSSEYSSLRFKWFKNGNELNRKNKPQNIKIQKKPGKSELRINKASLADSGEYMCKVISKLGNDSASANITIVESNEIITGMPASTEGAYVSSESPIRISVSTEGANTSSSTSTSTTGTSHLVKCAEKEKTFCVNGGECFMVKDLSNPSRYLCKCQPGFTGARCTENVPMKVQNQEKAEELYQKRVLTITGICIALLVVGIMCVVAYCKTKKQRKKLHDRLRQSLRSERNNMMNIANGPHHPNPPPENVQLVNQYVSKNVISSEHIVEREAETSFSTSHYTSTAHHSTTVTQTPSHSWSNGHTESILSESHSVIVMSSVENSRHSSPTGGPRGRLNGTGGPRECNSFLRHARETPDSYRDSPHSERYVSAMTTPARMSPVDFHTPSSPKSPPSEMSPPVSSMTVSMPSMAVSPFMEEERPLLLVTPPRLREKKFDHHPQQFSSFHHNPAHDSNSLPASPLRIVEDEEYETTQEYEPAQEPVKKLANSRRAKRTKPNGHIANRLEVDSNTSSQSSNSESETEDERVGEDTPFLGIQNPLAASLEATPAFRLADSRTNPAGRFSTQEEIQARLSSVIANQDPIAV
Neurogenic locus notch homolog protein 2 (Homo sapiens), sequence (Q04721 whole entry, looked up, canonical isoform): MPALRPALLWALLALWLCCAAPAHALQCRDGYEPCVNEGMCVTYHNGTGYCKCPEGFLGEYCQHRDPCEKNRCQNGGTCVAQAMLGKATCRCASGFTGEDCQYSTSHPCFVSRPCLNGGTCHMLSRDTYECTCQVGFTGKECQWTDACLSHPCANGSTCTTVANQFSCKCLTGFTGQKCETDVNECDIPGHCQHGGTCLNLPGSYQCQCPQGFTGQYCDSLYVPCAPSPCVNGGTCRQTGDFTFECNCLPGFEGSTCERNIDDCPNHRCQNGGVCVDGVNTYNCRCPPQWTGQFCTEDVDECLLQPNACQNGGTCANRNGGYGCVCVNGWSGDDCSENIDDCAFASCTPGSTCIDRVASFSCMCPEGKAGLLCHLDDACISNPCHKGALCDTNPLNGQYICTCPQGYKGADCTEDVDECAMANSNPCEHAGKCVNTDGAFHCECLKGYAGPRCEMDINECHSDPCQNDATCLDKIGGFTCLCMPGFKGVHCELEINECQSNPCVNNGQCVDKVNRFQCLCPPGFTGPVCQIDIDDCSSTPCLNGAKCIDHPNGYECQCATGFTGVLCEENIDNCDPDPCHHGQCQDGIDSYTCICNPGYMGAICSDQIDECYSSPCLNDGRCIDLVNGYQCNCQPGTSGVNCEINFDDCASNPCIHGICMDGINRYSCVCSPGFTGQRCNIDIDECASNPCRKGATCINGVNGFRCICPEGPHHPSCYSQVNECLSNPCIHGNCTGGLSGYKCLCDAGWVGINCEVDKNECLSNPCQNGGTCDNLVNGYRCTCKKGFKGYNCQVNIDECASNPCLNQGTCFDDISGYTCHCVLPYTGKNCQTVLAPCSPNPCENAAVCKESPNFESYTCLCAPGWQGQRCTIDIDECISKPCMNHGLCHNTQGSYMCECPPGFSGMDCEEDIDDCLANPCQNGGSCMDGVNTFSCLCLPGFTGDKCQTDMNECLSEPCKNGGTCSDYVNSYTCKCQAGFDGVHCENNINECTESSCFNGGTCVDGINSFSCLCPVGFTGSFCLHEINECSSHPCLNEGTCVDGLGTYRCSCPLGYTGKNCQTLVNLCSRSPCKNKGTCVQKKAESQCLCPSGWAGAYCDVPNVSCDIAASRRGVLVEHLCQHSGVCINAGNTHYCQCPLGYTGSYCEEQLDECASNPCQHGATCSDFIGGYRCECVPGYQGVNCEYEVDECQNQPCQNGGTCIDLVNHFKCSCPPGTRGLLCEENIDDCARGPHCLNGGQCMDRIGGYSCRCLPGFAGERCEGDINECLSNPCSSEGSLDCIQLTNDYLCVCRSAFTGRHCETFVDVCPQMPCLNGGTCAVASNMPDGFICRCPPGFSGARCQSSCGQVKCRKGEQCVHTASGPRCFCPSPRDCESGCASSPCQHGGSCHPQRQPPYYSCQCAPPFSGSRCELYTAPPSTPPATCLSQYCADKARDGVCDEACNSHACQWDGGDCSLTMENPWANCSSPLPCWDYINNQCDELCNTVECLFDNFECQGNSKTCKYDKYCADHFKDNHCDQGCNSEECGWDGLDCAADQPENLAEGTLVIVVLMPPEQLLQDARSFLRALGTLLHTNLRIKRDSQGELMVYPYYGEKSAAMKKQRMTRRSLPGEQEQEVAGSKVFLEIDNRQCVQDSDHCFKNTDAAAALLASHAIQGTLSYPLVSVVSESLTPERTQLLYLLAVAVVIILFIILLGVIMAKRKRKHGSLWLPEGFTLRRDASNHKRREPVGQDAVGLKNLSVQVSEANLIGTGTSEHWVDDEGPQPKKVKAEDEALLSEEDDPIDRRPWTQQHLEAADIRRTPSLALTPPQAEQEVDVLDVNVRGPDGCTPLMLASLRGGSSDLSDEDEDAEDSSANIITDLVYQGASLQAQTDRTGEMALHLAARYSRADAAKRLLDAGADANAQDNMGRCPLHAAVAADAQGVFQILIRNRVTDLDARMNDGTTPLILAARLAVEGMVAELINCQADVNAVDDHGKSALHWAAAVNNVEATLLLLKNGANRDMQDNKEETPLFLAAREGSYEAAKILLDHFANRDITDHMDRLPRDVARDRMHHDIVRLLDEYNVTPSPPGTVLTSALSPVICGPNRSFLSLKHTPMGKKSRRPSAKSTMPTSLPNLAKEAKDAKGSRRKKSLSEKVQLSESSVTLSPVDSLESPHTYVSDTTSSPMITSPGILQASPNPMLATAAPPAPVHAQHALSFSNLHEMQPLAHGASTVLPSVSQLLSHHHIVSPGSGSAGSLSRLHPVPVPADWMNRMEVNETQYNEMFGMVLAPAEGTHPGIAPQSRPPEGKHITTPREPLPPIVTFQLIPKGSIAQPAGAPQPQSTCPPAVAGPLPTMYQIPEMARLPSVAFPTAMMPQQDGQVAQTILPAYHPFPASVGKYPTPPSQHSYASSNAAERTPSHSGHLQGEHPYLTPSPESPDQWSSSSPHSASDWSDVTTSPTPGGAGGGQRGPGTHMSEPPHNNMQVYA
Torsin-1A-interacting protein 2 (Homo sapiens), sequence (Q8NFQ8 whole entry, looked up): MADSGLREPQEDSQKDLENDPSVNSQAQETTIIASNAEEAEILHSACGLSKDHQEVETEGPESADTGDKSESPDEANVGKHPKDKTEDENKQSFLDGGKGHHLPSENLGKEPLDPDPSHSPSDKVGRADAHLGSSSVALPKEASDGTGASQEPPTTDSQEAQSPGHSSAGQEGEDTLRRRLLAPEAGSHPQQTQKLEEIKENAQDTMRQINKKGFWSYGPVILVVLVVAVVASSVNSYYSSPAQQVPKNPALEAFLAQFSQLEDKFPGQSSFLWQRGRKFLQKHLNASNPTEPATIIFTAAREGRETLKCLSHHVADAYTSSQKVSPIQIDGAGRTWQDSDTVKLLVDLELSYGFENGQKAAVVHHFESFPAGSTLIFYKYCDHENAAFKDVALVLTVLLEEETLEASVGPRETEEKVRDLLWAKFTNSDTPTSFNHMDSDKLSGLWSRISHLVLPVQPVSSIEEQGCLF

Take `COC(=O)[C@H](Cc1ccc(O)cc1)N[C@@H](/C=C/C1CC1)[C@H](O)Cc1ccccc1`: the composite z-score in [1] was -0.262; in [2], 0.396; in assay [3], -0.187; in [4] it was 0.154; in [5], 0.023; in assay [6], -0.721. Besides, the composite z-score in [7] is -0.776; in assay [9], -0.437; in assay [10], -0.0994; in assay [11], 0.308; in assay [15] it was -0.243; in assay [17] it was -0.251. The results for the composite z-score in assay [18], in [19] and in assay [20] were -0.0001, -0.0155 and -0.0828, respectively. For the same compound, the z-score is -0.269 (inactive) in assay [8]; 0.687 (inactive) in assay [12]; -0.813 (inactive) in assay [13]; 0.0393 (inactive) in [14]; -0.732 (inactive) in assay [16].
As for `CC(C)N1C(=O)c2ccccc2[C@@H](C(=O)NCC(F)(F)F)[C@@H]1c1ccc(CO)cc1`, the composite z-score is 0.277 in assay [1]; -1.16 in [2]; -0.133 in assay [3]; -0.0347 in assay [4]; -1.07 in assay [5]; 0.156 in assay [6]. The composite z-score in assay [7] was 1.21; in assay [9] it was -0.0934; in assay [10], -0.169; in assay [11] it was -0.57; in assay [15], 0.952; in assay [17], -0.117. Also, the composite z-score in [18] is 0.157; in assay [19], -0.59; in [20], -0.123. For the same compound, the z-score in [8] is 0.0294 (inactive); in assay [12], 0.125 (inactive); in assay [13], -0.637 (inactive); in assay [14], 0.0898 (inactive); in assay [16], -0.199 (inactive).
With `[N-]=[N+]=NCc1ccccc1[C@@H]1OC(c2ccc(OCCCO)cc2)=N[C@]1(Cc1ccccc1N=[N+]=[N-])C(=O)NCC(O)CO` (stereo not given in full), the composite z-score is -0.166 in [1]; 0.57 in assay [2]; 0.145 in assay [3]; 0.61 in assay [4]; 1.53 in assay [5]; 1.99 in assay [6]. In addition, the composite z-score in assay [7] was 0.981; in assay [9] it was 1.84; in assay [10] it was 0.272; in [11], 1.18; in assay [15] it was 3.29; in [17] it was 0.81. The composite z-score in [18] amounted to 0.92; in assay [19] it was 0.962; in assay [20] it was 0.235. In addition, the z-score in [8] is 0.0407 (inactive); in [12], 0.263 (inactive); in assay [13] it was 0.21 (inactive); in assay [14], 0.622 (inactive); in assay [16], 0.712 (inactive).
As to `COc1ccc([Si](C)(C)[C@@H]2[C@@H](CC(=O)N(CCO)Cc3ccccc3)O[C@]3(C(=O)N(Cc4ccc(I)cc4)c4ccccc43)[C@H]2C)cc1`, the composite z-score in assay [1] is 0.44; in assay [2], 1.2; in assay [3], -0.0403; in assay [4], 0.0554; in assay [5] it was 0.512; in assay [6] it was 0.136. In addition, the composite z-score was 0.83 in [7]; 0.621 in [9]; 1 in assay [10]; 1.55 in assay [11]; -0.0159 in [15]; 0.408 in assay [17]. In addition, the composite z-score in assay [18] was 1.63; in assay [19], 1.12; in [20], 0.338. Moreover, the z-score in assay [8] is -2.04 (inactive); in assay [12], 0.383 (inactive); in assay [13], 1.53 (inactive); in assay [14] it was 2.57 (inactive); in assay [16], 1.26 (inactive).
In the case of `C=CC[C@]1(C(=O)NCC(O)CO)COC(c2ccc(OCCCO)cc2)=N1` (stereo not given in full), the composite z-score in [1] is 1.3; in assay [2], 1.29; in assay [3] it was 0.0163; in [4] it was -0.0216; in [5], -0.888; in [6] it was 0.0498. In addition, the composite z-score in [7] was 0.99; in assay [9], 0.0371; in assay [10] it was -0.141; in [11] it was -0.726; in [15], 2.15; in assay [17] it was 0.479. Besides, the composite z-score in assay [18] was -0.415; in assay [19], -1.35; in assay [20], 0.0444. In addition, the z-score in assay [8] was 1.14 (inactive); in [12], 0.26 (inactive); in assay [13], 0.691 (inactive); in [14], 0.959 (inactive); in assay [16] it was -0.363 (inactive).
